Test systems include HCT-15 colon; HT29 colon; SNB-75 CNS; SNB-19 CNS; U251 CNS; PC-3 prostate; SK-MEL-5 melanoma; UACC-62 melanoma; LOX IMVI melanoma; SK-MEL-28 melanoma; SK-MEL-2 melanoma; EKVX NSCLC; UO-31 renal; TK-10 renal; ACHN renal; CAKI-1 renal; A498 renal; CCRF-CEM leukemia; MOLT-4 leukemia; SN12C renal.
What all share (assay): NCI-60 one-dose screen, 48 h (100 = growth as untreated, 0 = no growth, -100 = all killed)
What all share (details): 10 µM unless noted

Each structure is given as a SMILES string. This is part of a sample that, as a whole, favours compounds with a hit. Of some 83,000 tested, about 20% had one in any assay.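 The endpoint reported here, percent growth, reads 100 for growth as untreated, 0 for no net growth and -100 for all cells dead.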 Unmarked numbers belong to inactive results. Calls of active or inactive are those of the source. How the source made its calls: active means growth percent below 10; inactive means the rest.

Take `Cc1cccc(-c2cn3ccnc3c(-c3ccc4ncn(Cc5ccccc5)c4c3)n2)c1`: the growth with HCT-15 colon was 64.8%; in the experiment with HT29 colon, 58%; in the experiment with SNB-75 CNS it was 78.3%; in the experiment with SNB-19 CNS, 97.4%; with U251 CNS, 80.6%; in the experiment with PC-3 prostate it was 75.2%. The growth in the experiment with SK-MEL-5 melanoma was 89.9%; in the experiment on UACC-62 melanoma, 97.5%; in the experiment on LOX IMVI melanoma, 85.2%; in the experiment with SK-MEL-28 melanoma it was 101%; with SK-MEL-2 melanoma, 93.7%; in the experiment with EKVX NSCLC it was 77.7%. The growth was 58.3% with UO-31 renal; 110% with TK-10 renal; 87.6% with ACHN renal; 75.2% in the experiment on CAKI-1 renal; 77.9% in the experiment with A498 renal; 78.9% in the experiment with CCRF-CEM leukemia. Moreover, in the experiment with MOLT-4 leukemia, the growth is 63.1%.

Consider `CC(=O)c1cc2c(N)c(C(=O)Nc3cccc4ccncc34)sc2nc1C`, for which the growth is 87.1% in the experiment on HCT-15 colon; 104% with HT29 colon; 97.7% in the experiment with SNB-75 CNS; 95.4% with SNB-19 CNS; 101% in the experiment on U251 CNS; 80.7% in the experiment with PC-3 prostate. Also, the growth in the experiment with SK-MEL-5 melanoma was 64.7%; with UACC-62 melanoma it was 69.9%; in the experiment on LOX IMVI melanoma, 102%; in the experiment with SK-MEL-28 melanoma, 91.1%; in the experiment with SK-MEL-2 melanoma it was 78%; with EKVX NSCLC, 91.5%. The growth was 88.2% in the experiment with UO-31 renal; 99% in the experiment on TK-10 renal; 102% with ACHN renal; 93.1% with CAKI-1 renal; 101% with CCRF-CEM leukemia; 88.7% in the experiment with MOLT-4 leukemia.

In the case of `COc1cccc2c1c1nc3cc(C)c(C)cc3nc1n2CCN(C)C`, the growth with HCT-15 colon is 13.1%; with HT29 colon, 11%; in the experiment with SNB-75 CNS, 34%; in the experiment on SNB-19 CNS it was 25.4%; with U251 CNS it was 25.9%; with PC-3 prostate, 18.3%. The growth with SK-MEL-5 melanoma was 10.7%; in the experiment with UACC-62 melanoma, 14.6%; in the experiment on LOX IMVI melanoma, 1.15% (active); in the experiment on SK-MEL-28 melanoma, 36%; with SK-MEL-2 melanoma, 11%; in the experiment with EKVX NSCLC it was 25.7%. Moreover, the growth with UO-31 renal is 6.86% (active); in the experiment with TK-10 renal it was 52.1%; in the experiment with ACHN renal, -12.3% (active); with CAKI-1 renal, 9.75% (active); in the experiment with CCRF-CEM leukemia, 27.6%; with MOLT-4 leukemia it was 10.5%.

Take `CC(Sc1nc2ccccc2c(=O)n1CCc1ccc(S(N)(=O)=O)cc1)C(=O)Nc1ccc(Cl)cc1` (stereo not drawn): the growth is 67.9% in the experiment with HCT-15 colon; 89.5% with HT29 colon; 83.3% in the experiment on SNB-75 CNS; 90.1% with SNB-19 CNS; 84.1% in the experiment with U251 CNS; 81.7% in the experiment on PC-3 prostate. Also, the growth in the experiment with SK-MEL-5 melanoma is 79.4%; with UACC-62 melanoma, 73.6%; in the experiment with LOX IMVI melanoma it was 88.3%; with SK-MEL-28 melanoma it was 105%; with SK-MEL-2 melanoma it was 80.9%; in the experiment with EKVX NSCLC, 70.3%. Also, the growth in the experiment with UO-31 renal was 53.8%; in the experiment with TK-10 renal, 80.1%; in the experiment on ACHN renal, 86.3%; with CAKI-1 renal it was 75.6%; in the experiment with CCRF-CEM leukemia, 63.7%; in the experiment with MOLT-4 leukemia it was 68.3%.

Take `COc1cc(/C=C/c2cc(O)c(C(C)=O)c(O)c2)cc2c1O[C@]1(C)CC[C@@H](O)C(C)(C)[C@H]1C2`: the growth in the experiment with HCT-15 colon is 42.8%; in the experiment with HT29 colon it was 34.9%; in the experiment on SNB-75 CNS, 7.67% (active); with SNB-19 CNS it was 56.4%; in the experiment with U251 CNS, 36.1%; in the experiment on PC-3 prostate it was 45.2%. For the same compound, the growth is 65.2% in the experiment with SK-MEL-5 melanoma; 38.7% with UACC-62 melanoma; 35.1% in the experiment on LOX IMVI melanoma; 51.4% in the experiment with SK-MEL-28 melanoma; 31.4% with SK-MEL-2 melanoma; 90.7% in the experiment with EKVX NSCLC. Moreover, the growth in the experiment on SN12C renal is 82.5%; in the experiment with UO-31 renal, 29.7%; in the experiment with TK-10 renal, 94.7%; in the experiment on ACHN renal it was 65%; with CAKI-1 renal it was 45%; in the experiment on CCRF-CEM leukemia it was 37.6%. Further, in the experiment on MOLT-4 leukemia, the growth was 20.2%.

In the case of `NC(=NCCCOc1ccc(F)cc1)Nc1ccc(I)cc1`, the growth in the experiment on HCT-15 colon was 75.3%; with HT29 colon it was 38.2%; in the experiment with SNB-75 CNS it was 63.6%; in the experiment with SNB-19 CNS, 78.1%; with U251 CNS it was 78.6%; with PC-3 prostate, 59.1%. In addition, the growth was 38.2% in the experiment with SK-MEL-5 melanoma; 82.8% in the experiment on UACC-62 melanoma; 84.4% in the experiment on LOX IMVI melanoma; 88.3% in the experiment on SK-MEL-28 melanoma; 84.1% with SK-MEL-2 melanoma; 76% in the experiment with EKVX NSCLC. The growth with SN12C renal is 81%; in the experiment on UO-31 renal, 59.2%; with TK-10 renal, 73%; with ACHN renal it was 73.5%; in the experiment on CAKI-1 renal, 74.5%; in the experiment on CCRF-CEM leukemia, 79.3%. Moreover, in the experiment with MOLT-4 leukemia, the growth is 40.9%.

For `O=C(/C=C(/C=C/c1coc2ccccc12)OB(F)F)/C=C/c1coc2ccccc12`, the growth in the experiment on HCT-15 colon is 95.1%; in the experiment with HT29 colon it was 100%; in the experiment on SNB-75 CNS it was 98%; in the experiment on SNB-19 CNS, 89.1%; in the experiment on U251 CNS, 84.6%; with PC-3 prostate, 86.2%. In addition, the growth in the experiment with SK-MEL-5 melanoma is 105%; with UACC-62 melanoma it was 88.9%; with LOX IMVI melanoma, 84.9%; in the experiment on SK-MEL-28 melanoma, 101%; in the experiment on SK-MEL-2 melanoma, 91.6%; with EKVX NSCLC, 108%. Also, the growth in the experiment with SN12C renal was 97.4%; in the experiment on UO-31 renal, 87.7%; with TK-10 renal, 117%; with ACHN renal it was 101%; in the experiment with CAKI-1 renal, 105%; with CCRF-CEM leukemia, 72.6%. Moreover, the growth in the experiment on MOLT-4 leukemia was 85.5%.

Turning to `COc1ccccc1/C=C1\Oc2cc(OCCN3CCCC3)ccc2C1=O`, the growth in the experiment with HCT-15 colon was 39.4%; in the experiment with HT29 colon, 14%; in the experiment on SNB-75 CNS it was 90.5%; in the experiment with SNB-19 CNS it was 88.9%; in the experiment with U251 CNS, 76.1%; with PC-3 prostate, 83%. Besides, the growth is 87.2% in the experiment on SK-MEL-5 melanoma; 97.3% in the experiment with UACC-62 melanoma; 68.1% in the experiment on LOX IMVI melanoma; 91.8% in the experiment on SK-MEL-28 melanoma; 106% with SK-MEL-2 melanoma; 85.9% in the experiment with EKVX NSCLC. Besides, the growth with UO-31 renal was 66.3%; with TK-10 renal, 97.9%; in the experiment with ACHN renal, 94.2%; in the experiment on CAKI-1 renal, 94.3%; in the experiment with CCRF-CEM leukemia it was 54.7%; with MOLT-4 leukemia, 68.7%.

(Values after PubChem BioAssay (NCI).)
